Drawing on PubChem BioAssay (Tox21), this text covers Potency and outcome for eight compounds.

The nature of experiment [1]: qHTS assay for small molecule agonists of the p53 signaling pathway (AID 651631; calls by dose curve; also: nearly all actives have a fitted effect of over 15% in size). In outline:
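HCT-116 cells carrying a beta-lactamase reporter under p53 response elements were dosed with compound for 16 h at 37 °C. LiveBLAzer B/G FRET substrate was then added for 2 h at room temperature, and fluorescence intensity was read to detect pathway agonism.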
(In general: qHTS replaces the single test concentration by a dilution series.)

A short description of experiment [2]: qHTS assay for small molecules that induce genotoxicity in human embryonic kidney cells expressing luciferase-tagged ATAD5 (AID 651632). Also: nearly all actives have a fitted effect of over 15% in size. In outline:
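Luminescence read-out: after 16 hr compound exposure at 37C, ATAD5-luciferase HEK293T cells received Amplite, 30 min RT, then CCD imaging. A rise in signal marks genotoxic stress.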

Experiment [3] is described as follows: qHTS assay for small molecule agonists of the p53 signaling pathway - cell viability (AID 651633; calls by dose curve;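 also: p53RE-bla HCT reporter cells with a stable beta-lactamase p53 reporter; series mostly up to about 83 µM; nearly all actives have a fitted effect of over 30% in size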). A digest of the protocol: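 Viability counter-read: CellTiter-Glo luminescence (30 min, room temperature) in the same p53RE-bla plates. These plates had been exposed to compounds for 16 h at 37 C.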
Experiment [4] in a line: qHTS assay for small molecule disruptors of the mitochondrial membrane potential - cell viability (AID 720634; calls by dose curve;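 also: human HepG2 liver cancer cells; series mostly up to about 83 µM; nearly all actives have a fitted effect of over 20% in size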). In outline: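 Luminescence from CellTiter-Glo (ATP content) gave viability in HepG2 cells, read in the same wells as the MMP dye assay after 1 hr compound exposure at 37 C.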
Experiment [5] can be described thus: qHTS assay to test for compound auto fluorescence at 590 nm (red) in HepG2 cells (AID 720674). A digest of the protocol: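 1 hr compound incubation on HepG2 cells, 37 C, 5% CO2; plate read ex 540 nm / em 590 nm; intensities reported as Rose Bengal sodium equivalents.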
The nature of experiment [6]: qHTS assay to test for compound auto fluorescence at 535 nm (green) in HepG2 cells (AID 720675).
Experiment [7] in a line: qHTS assay to test for compound auto fluorescence at 460 nm (blue) in HEK293 cells (AID 720678). A digest of the protocol: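 Triamterene serves as the blue fluorophore standard. Compound signal at 405/460 nm is read in HEK293 wells (2,000 cells, 10% dialyzed FBS) after overnight treatment at 37C.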
Experiment [8] in a line: qHTS assay to test for compound auto fluorescence at 590 nm (red) in HEK293 cells (AID 720679). A digest of the protocol:
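We plated HEK293 cells in 10% dialyzed FBS medium, let them adhere for 4-5 hr, then added 23 nL compound. Overnight at 37C and 5% CO2 preceded fluorescence measurement at 540/590nm.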

A short description of experiment [9]: qHTS assay to test for compound auto fluorescence at 535 nm (green) in HEK293 cells (AID 720680).
The nature of experiment [10]: qHTS assay to test for compound auto fluorescence at 460 nm (blue) in HEK293 cell free culture (AID 720681). A digest of the protocol: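 Blue fluorescence (Ex 405/Em 460 nm, triamterene-equivalent) was read immediately after pin transfer of compound or DMSO into medium (DMEM, 10% FBS) without cells.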
Experiment [11] is described as follows: qHTS assay to test for compound auto fluorescence at 535 nm (green) in HEK293 cell free culture (AID 720682). In outline: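 Green-label autofluorescence (485 nm excitation, 535 nm emission) measured on compound added to cell-free culture medium (DMEM, 10% FBS). Output is expressed relative to fluorescein.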
Experiment [12] in a line: qHTS assay to test for compound auto fluorescence at 460 nm (blue) in HepG2 cell free culture (AID 720685). A digest of the protocol:
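Cell-free plates of MEM plus 10% FBS received 23 nL compound or DMSO vehicle; blue-channel (405/460 nm) intensity scored against triamterene as reference fluorophore.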

Experiment [13] can be described thus: qHTS assay to test for compound auto fluorescence at 535 nm (green) in HepG2 cell free culture (AID 720686).
A short description of experiment [14]: qHTS assay to test for compound auto fluorescence at 460 nm (blue) in HepG2 cells (AID 720687). In outline: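 Blue-channel autofluorescence (Ex/Em 405/460 nm, triamterene-equivalent) was measured after 1 hr compound exposure at 37 C, 5% CO2. Cells were HepG2, plated overnight at 37 C in MEM plus 10% FBS.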
Experiment [15] concerns the target Glucocorticoid receptor (Homo sapiens) (UniProt P04150). Description: qHTS assay to identify small molecule agonists of the glucocorticoid receptor (GR) signaling pathway (AID 720691; active = well fitted activation curve with a large enough effect in the signal ratio in the repeat runs, not every such curve was filed as active; the % refers to the signal ratio). A digest of the protocol:
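HeLa GR-bla reporter line; cells pre-incubated 4 h, compound in DMSO 18 h at 37 C; LiveBLAzer B/G FRET substrate 2 h RT; fluorescence intensity read-out.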

Experiment [16] has the same target. Briefly: qHTS assay to identify small molecule antagonists of the glucocorticoid receptor (GR) signaling pathway (AID 720692; active = well fitted inhibition curve with a large enough effect in the signal ratio in the repeat runs, not every such curve was filed as active; the % refers to the signal ratio). A digest of the protocol:
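Read-out: beta-lactamase FRET substrate fluorescence, 2 h at room temperature, in HeLa cells stably carrying a GRE-driven bla reporter. Compounds were co-incubated with 5 nM dexamethasone agonist (final) for 18 h at 37 C.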

The nature of experiment [17]: qHTS assay for small molecule disruptors of the mitochondrial membrane potential (AID 720635). Also: potency is read from the fitted curve at half-maximal effect. A digest of the protocol: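 Mitochondrial membrane potential tracked with Mito-MPS dye, red aggregates (ex 540/em 590 nm) against green monomers (ex 490/em 535 nm). Compound treatment 1 hr at 37C, dye 30 min in HepG2.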
Experiment [18] is described as follows: qHTS assay to test for compound auto fluorescence at 590 nm (red) in HepG2 cell free culture (AID 720684). In outline:
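Cell-free; medium MEM + 10% FBS; compound or DMSO added by pintool; read Ex 540/Em 590 nm; Rose Bengal sodium as red reference fluorophore.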

Experiment [19] in a line: qHTS assay for small molecules that induce genotoxicity in human embryonic kidney cells expressing luciferase-tagged ATAD5 - cell viability (AID 651634; calls by dose curve; also: nearly all actives have a fitted effect of over 25% in size). A digest of the protocol:
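HEK293T ATAD5-luc cells, 2,000/well; compound 15.5 hr, 37C/5% CO2; CellTiter-Fluor 30 min, 37C; fluorescence read.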

The nature of experiment [20]: qHTS assay to test for compound auto fluorescence at 590 nm (red) in HEK293 cell free culture (AID 720683). A digest of the protocol:
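Red-channel autofluorescence of compounds in culture medium (DMEM, 10% FBS), no cells, measured at 540/590 nm. Rose Bengal sodium is the reference fluorophore for equivalence.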

Each structure is given as a SMILES string. Inconclusive results are not listed. Activity calls are given as the source filed them. Unless noted, calls follow the shape of the dose curve; as a rule, active = well fitted curve in the direction sought with a large enough effect in the repeat runs; inconclusive = weak or mixed curves; inactive = no such curve, though single readings can be large; an effect the other way counts as inactive or inconclusive.

Chain of Glucocorticoid receptor (Homo sapiens) (P04150 whole entry, looked up): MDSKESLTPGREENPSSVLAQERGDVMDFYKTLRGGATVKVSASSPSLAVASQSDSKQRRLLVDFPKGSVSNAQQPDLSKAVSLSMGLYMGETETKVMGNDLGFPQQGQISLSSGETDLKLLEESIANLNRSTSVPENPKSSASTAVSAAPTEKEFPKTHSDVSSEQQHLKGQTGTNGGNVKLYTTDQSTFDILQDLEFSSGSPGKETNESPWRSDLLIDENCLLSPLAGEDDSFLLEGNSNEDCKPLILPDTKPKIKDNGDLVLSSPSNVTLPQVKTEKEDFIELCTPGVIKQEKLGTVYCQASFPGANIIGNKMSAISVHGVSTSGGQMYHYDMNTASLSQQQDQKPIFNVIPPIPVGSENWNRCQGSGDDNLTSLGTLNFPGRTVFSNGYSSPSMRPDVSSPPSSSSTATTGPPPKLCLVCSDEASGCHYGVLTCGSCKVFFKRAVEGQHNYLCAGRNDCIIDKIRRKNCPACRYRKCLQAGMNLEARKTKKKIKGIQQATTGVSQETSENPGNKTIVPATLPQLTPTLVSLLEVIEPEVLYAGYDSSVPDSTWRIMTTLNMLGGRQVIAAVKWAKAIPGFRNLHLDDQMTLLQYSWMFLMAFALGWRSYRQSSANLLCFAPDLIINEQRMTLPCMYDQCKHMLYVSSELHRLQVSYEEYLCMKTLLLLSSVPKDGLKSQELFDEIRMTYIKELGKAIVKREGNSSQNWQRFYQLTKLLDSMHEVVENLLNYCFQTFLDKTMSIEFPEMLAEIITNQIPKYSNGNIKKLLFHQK

Take `c1cncc([C@@H]2CCCCN2)c1`: the Potency result in experiment [1], in [3], in experiment [4], in [15] and in experiment [16] was “inactive” in each case. Also, the compound was called inactive in experiment [2], in experiment [5], in experiment [6], in experiment [7], in experiment [8] and in experiment [9]. Also, the call in experiment [10], in experiment [11], in experiment [12], in [13] and in experiment [14] was inactive.

As to `CCCOc1nn(C(=O)NS(=O)(=O)c2ccccc2C(=O)OC)c(=O)n1C`, the Potency result in experiment [1], in experiment [3], in [4], in experiment [17] and in [15] was “inactive” each time. Also, the compound was classed as inactive in experiment [2], in experiment [5], in experiment [6], in experiment [7], in experiment [8] and in experiment [9]. Further, the result in experiment [10], in [11], in experiment [18], in experiment [12], in experiment [13] and in experiment [14] was inactive.

Regarding `CN(CCO)CCO`, the Potency entry in experiment [1], in [3], in experiment [19], in experiment [4] and in experiment [15] was “inactive” in each case. Further, the compound was classed as inactive in experiment [2], in experiment [5], in experiment [6], in experiment [7], in [8] and in [9]. In addition, the call in experiment [10], in experiment [11], in experiment [20], in experiment [18], in experiment [12] and in [13] was inactive.

With `CC(C)(C1CCC(O)CC1)C1CCC(O)CC1` (stereo not given), the Potency result in experiment [1], in experiment [3], in experiment [19] and in experiment [4] was “inactive” each time. In experiment [17], the Potency is 7.7 µM (active). Besides, the compound was called inactive in experiment [5], in [6], in experiment [7], in [8], in [9] and in experiment [10]. In addition, the call in experiment [11], in [20], in experiment [18], in experiment [12], in experiment [13] and in experiment [14] was inactive.

For the compound `CCOC(=O)C(SP(=S)(OC)OC)c1ccccc1` (stereo not given), the Potency result in experiment [1], in experiment [3], in experiment [19], in experiment [4] and in experiment [15] was “inactive” throughout. The compound was classed as inactive in [2], in experiment [5], in [6], in experiment [8], in experiment [9] and in experiment [10]. The call in experiment [11], in [20], in experiment [18], in experiment [12] and in experiment [13] was inactive.

Take `C/C=C/CC#N`: the Potency entry in [1], in experiment [3], in [19] and in experiment [4] was “inactive” in each case. Moreover, the outcome in [2], in experiment [5], in [6], in [7], in [8] and in experiment [9] was inactive. Moreover, the result in experiment [10], in [11], in [20], in [12], in [13] and in experiment [14] was inactive.

Turning to `CCc1cc(OC)c(C[C@H](C)N)cc1OC`, the Potency result in [1], in experiment [3], in experiment [19], in experiment [4], in experiment [15] and in [16] was “inactive” each time. For the same compound, the result in experiment [2], in [5], in experiment [6], in experiment [7], in experiment [8] and in [9] was inactive. Further, the compound was classed as inactive in experiment [10], in experiment [11], in [20], in [18], in experiment [12] and in [13]. For the same compound, in experiment [14], the call was inactive.

For the compound `CCOP(=S)(OCC)Oc1ccc(Cl)cc1Cl`, the Potency entry in experiment [1], in [3], in experiment [19], in [15] and in [16] was “inactive” in each case. In addition, the outcome in [2], in [5], in [6], in experiment [7], in [8] and in [9] was inactive. The call in [10], in experiment [11], in experiment [18], in experiment [12], in [13] and in experiment [14] was inactive.
